The values that follow come from PubChem BioAssay.

Values joined by “and” are separate entries in the source; they are usually repeats but may differ in a detail not shown here. Identical values can stand only once. Inconclusive results are not listed. Active and inactive are the calls of the source. Unless noted, no rule for the calls is given here.

Test [1] in a line: circadian clock period modulators, cell-based, LOPAC library, luminescence reporter (AID 2774).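 Also: values are relative to mean of DMSO wells on each plate.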 Particulars: circadian reporter cells, at 7 µM, actives lie on both sides.
The test system of test [2] is Hepatitis C virus NS3 helicase. Briefly: HCV NS3 helicase inhibitors, primary screen, biochemical, fluorescence polarization, LOPAC1280 library (AID 687035; in the data active = inhibition above about 37%). Particulars: Purified HCV NS3 helicase, Cy5-dT15 ssDNA binding fluorescence polarization; stronger effect = higher value; concentration not given here.
Test [3] in a line: Cy5 fluorescence quenching or enhancement artefacts, artefact control for HCV NS3 helicase inhibitor project, biochemical, LOPAC1280 (AID 687037). Particulars: Cy5-DNA-NS3h complex fluorescence interference counterscreen.
The test system of test [4] is Aerobactin synthetase IucA (Klebsiella pneumoniae). Kind of test: IucA aerobactin synthetase inhibitors, biochemical, Tocris library, absorbance (AID 1345561).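 Also: 100% = enzyme without compound and 0% = no enzyme.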 Particulars: purified IucA enzyme assay, absorbance (OD) read-out; stronger effect = lower value;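 tested at 8 µM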.
Test [5] has as its system Aerobactin synthetase IucA (Klebsiella pneumoniae, hypervirulent). Kind of test: IucA enzyme inhibition, biochemical, LOPAC library, absorbance readout (AID 1346212).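 Also: 100% = no compound wells and 0% = no enzyme wells.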 Particulars: IucA enzyme assay, absorbance (OD) readout; stronger effect = lower value;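 tested at 8 µM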.
Test [6] in a line: sensitizers of A549 cells to miR-34 induction, primary screen, imaging, A549 dox-inducible miR-34, nuclei and caspase counts (AID 1347080;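 active = compounds whose cell count with miR-34 switched on is under 0.7 times the count with it off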). Particulars: A549 miR-34 inducible, Hoechst nuclei count, 48 h.
Test [7] can be described thus: phospholipid biosynthesis inhibitors in animal cells, primary screen, cell-based, LOPAC library, screen 4 (AID 1347384). Particulars: phospholipid biosynthesis inhibition screen, at 10 µM.
The nature of test [8]: viability rescue of complex I mutant cybrids, primary screen, cell-based, galactose medium, ATP luminescence (AID 1645843;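 active = z-score of at least 1.8 in each of two replicates, scored against plate mean and spread of sample wells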;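 also: positive z means more ATP and so rescue of galactose-driven cybrid death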). Particulars: complex I mutant cybrid cells, 72 h, stronger effect = higher value.
Test [9] addresses ATP-dependent translocase ABCB1 (Homo sapiens) (UniProt P08183). Kind of test: MDR1 (ABCB1) efflux transporter inhibition, cell-based (AID 377; in the data active = fluorescence slope change above about 50%). Particulars: MDR1-expressing cells, fluorescent substrate accumulation slope; stronger effect = higher value; concentration not given here.
Test [10] in a line: hESC survival regulators, cell-based (AID 493140).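 Also: cells exposed to compounds for four days before counting.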 Particulars: human embryonic stem cell survival screen; stronger effect = higher value.
Test [11] can be described thus: liver-stage malaria parasite growth inhibition, primary screen, cell-based, HepG2, luciferase luminescence, HepG2 viability (AID 624349; in the data active = parasite load remaining mostly below about 12%, no sharp cut-off; inactive = mostly above about 10%;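 also: 100% = mean of DMSO negative control wells on the same plate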). Particulars: P. berghei liver stage in HepG2, luciferase luminescence, concentration not given here; parasite load remaining: stronger effect = lower value; viability: measured here: HepG2 viability without parasites.
Test [12] is described as follows: survival rescue of mitochondrial mutant cells in low glucose, primary screen, MELAS cybrids, Rieske KO mouse fibroblasts, CellTiter-Glo (AID 1508586;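 active = mean z-score across replicates of 1.96 or higher in either the MELAS or the Rieske mutant cell line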;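 also: z relative to plate mean and SD of compound and empty wells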).
Test [13] in a line: differential killing of epithelial or mesenchymal cells, primary screen, imaging, PC-3E GFP, TEM4-18 mCherry, co-culture (AID 1345086;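 active = compounds killing one labelled cell type while sparing the other, by normalised counts and ratio limits, not self-fluorescent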;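 as to all read-outs here: cells exposed to compound for 72 h before imaging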;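 as to red/green cell ratio (normalised): normalised mesenchymal count divided by normalised epithelial count so high means epithelial killing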). Particulars: imaging cell counts, at 1 µM; for red/green cell ratio (normalised): actives lie on both sides.
Test [14] concerns the target Mitogen-activated protein kinase 7 (Homo sapiens) (UniProt Q13164). Kind of test: ERK5 transactivation activators in reporter cells, primary screen, cell-based, HTS (AID 1508626;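 active = luciferase signal above three times the same-plate solvent-only control wells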;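 also: luciferase driven by Gal4-ERK5 fusion binding five Gal4 sites before minimal TATA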). Particulars: HeLa Gal4-ERK5 transactivation, 18 h, at 5 µM, stronger effect = higher value.
For test [15], the target named is NAD(+) hydrolase SARM1 (Homo sapiens) (UniProt Q6SZW1). Kind of test: SARM1 TIR NADase inhibitors, cell lysate, NAD-Glo luminescence (AID 1508614;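 active = compound whose remaining NAD level is above about 45 nM, limit read from the data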;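 also: higher remaining NAD means stronger inhibition of SARM1 NADase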). Particulars: SAM-TIR HEK293T lysate NADase, at 1 µM, stronger effect = higher value.
Chain of NAD(+) hydrolase SARM1 (Homo sapiens) (Q6SZW1 whole entry, looked up): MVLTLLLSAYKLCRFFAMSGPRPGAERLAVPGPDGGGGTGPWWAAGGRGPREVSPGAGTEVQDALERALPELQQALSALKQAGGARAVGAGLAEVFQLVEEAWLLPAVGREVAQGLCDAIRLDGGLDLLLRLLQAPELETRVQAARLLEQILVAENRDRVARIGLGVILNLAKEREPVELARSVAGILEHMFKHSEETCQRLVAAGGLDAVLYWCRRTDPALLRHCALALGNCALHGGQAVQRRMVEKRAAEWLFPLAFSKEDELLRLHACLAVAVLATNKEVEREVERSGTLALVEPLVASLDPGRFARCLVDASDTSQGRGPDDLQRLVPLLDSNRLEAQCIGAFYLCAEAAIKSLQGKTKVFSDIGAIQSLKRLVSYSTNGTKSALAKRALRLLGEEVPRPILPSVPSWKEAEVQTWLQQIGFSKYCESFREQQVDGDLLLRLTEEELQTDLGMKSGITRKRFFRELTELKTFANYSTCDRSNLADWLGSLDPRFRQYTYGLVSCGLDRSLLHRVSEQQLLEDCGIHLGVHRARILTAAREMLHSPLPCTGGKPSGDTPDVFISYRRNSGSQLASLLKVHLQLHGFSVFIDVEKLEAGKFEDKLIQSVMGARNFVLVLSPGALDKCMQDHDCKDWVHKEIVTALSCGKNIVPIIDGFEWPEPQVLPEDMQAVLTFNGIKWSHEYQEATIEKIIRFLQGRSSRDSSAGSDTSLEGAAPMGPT
Where [16] appears, read: measured here: relative caspase fold change +Dox/-Dox.
[17] abbreviates: measured here: total cells with miR-34 induction, stronger effect = lower value.
[18] abbreviates: measured here: total cells without miR-34 induction.
The mark [19] stands for this setting: measured here: epithelial PC-3E GFP cell survival.
Setting [20] is: measured here: mesenchymal TEM4-18 mCherry cell survival.

Chain of ATP-dependent translocase ABCB1 (Homo sapiens) (P08183 whole entry, looked up): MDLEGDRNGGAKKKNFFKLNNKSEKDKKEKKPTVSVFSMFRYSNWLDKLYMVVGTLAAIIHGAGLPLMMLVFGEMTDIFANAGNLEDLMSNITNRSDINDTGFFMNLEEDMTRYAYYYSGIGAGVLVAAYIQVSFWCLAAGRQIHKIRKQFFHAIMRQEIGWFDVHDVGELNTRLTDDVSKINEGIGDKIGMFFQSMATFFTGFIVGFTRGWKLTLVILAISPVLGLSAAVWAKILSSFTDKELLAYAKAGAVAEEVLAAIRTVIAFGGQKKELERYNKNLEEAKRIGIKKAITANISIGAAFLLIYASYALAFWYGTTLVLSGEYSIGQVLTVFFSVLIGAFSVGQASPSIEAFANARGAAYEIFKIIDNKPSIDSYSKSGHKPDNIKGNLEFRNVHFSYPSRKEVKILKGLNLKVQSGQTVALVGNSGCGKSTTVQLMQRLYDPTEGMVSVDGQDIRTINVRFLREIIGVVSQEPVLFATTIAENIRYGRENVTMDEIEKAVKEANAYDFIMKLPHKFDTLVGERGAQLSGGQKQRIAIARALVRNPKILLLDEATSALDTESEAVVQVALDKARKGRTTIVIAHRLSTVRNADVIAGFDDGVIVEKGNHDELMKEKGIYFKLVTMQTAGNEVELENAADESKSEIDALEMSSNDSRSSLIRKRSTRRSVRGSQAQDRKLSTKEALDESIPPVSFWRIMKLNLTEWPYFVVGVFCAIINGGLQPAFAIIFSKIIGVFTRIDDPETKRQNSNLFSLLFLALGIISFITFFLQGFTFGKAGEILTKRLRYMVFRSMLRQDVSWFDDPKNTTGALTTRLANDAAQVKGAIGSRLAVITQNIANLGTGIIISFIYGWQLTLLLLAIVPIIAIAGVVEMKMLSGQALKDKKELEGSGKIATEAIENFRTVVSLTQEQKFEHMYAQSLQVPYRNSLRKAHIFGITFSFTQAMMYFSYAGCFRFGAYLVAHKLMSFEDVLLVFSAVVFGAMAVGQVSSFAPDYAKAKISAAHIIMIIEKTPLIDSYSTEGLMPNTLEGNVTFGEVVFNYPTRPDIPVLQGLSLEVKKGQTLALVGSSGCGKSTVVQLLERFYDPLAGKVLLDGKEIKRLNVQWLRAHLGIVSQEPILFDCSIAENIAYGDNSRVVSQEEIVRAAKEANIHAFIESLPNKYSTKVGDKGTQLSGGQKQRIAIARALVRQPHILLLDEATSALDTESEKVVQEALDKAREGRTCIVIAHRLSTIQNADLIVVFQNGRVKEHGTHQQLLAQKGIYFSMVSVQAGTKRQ
Chain of Mitogen-activated protein kinase 7 (Homo sapiens) (Q13164 whole entry, looked up, the tested form may be a part): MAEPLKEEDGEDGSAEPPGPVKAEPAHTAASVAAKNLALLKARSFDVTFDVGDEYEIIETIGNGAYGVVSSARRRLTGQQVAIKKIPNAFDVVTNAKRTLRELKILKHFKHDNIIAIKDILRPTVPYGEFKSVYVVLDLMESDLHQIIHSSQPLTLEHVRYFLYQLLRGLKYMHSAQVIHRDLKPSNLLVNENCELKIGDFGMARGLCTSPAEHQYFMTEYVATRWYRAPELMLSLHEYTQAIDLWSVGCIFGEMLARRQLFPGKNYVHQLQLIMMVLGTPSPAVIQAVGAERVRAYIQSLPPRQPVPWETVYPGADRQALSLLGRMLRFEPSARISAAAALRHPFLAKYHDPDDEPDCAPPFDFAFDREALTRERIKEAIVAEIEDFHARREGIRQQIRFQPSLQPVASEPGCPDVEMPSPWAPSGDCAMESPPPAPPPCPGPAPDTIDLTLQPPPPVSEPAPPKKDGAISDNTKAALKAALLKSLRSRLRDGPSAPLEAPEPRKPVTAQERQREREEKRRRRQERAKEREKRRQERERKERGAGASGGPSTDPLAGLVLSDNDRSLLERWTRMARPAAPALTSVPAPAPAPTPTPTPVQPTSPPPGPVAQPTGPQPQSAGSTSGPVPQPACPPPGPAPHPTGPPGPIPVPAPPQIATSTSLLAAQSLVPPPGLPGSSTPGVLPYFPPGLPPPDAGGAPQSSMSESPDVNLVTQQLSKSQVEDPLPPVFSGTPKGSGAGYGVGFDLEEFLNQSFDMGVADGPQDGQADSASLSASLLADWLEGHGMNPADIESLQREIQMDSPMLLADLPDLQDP

Consider `NCCc1c[nH]c2ccc(C(N)=O)cc12`, for which the period change in test [1] is -0.055 h (inactive). Besides, the inhibition in [2] was -3% (inactive). Besides, the fluorescence ratio (interference) in [3] was 1 (inactive). The remaining activity in test [4] was 111% (inactive); in test [5], 90% (inactive). The fold change was 0.977 (inactive) and 0.883 (inactive) in [6] (stronger effect = lower value); 1.26 and 0.923 in test [6] (setting [16]). The cell count in test [6] (setting [17]) was 10000 and 7810; in [6] (setting [18]), 10300 and 8850. Besides, the outcome in test [7] was inactive. Moreover, the z-score in [8] is 0.31 (inactive) and 0.705 (inactive).
In the case of `C[C@]12N[C@H](Cc3ccccc31)c1ccccc12`, the fluorescence slope change in test [9] is 55.9% (active). Also, the period change in test [1] is 0.055 h (inactive). Also, the survival in [10] was 15.6 (inactive). Besides, in test [11], the parasite load remaining is 44.8% (inactive) and 97.8% (inactive). Moreover, the viability in [11] was 70.4% and 87.5%. In test [2], the inhibition was -1% (inactive). In addition, the fluorescence ratio (interference) in test [3] is 1 (inactive). In addition, the values for the remaining activity in test [4] and in test [5] were 117% (inactive) and 89.7% (inactive), respectively. The fold change was 1.14 (inactive) and 0.978 (inactive) and 0.959 (inactive) in [6] (stronger effect = lower value); 0.783 and 1.01 and 0.875 in test [6] (setting [16]). In addition, the cell count was 10200 and 8980 and 9270 in test [6] (setting [17]); 8990 and 9190 and 9660 in test [6] (setting [18]). In test [7], the call was inactive. Moreover, the z-score in test [12] (MELAS cybrid survival, CellTiter-Glo 48 h, stronger effect = higher value) was 0.143 (inactive); in [12] (Rieske KO mouse fibroblast survival, CellTiter-Glo 72 h), 0.47; in test [8], -0.205 (inactive) and 0.805 (inactive).
Turning to `COC(=O)[C@@H]1C[C@H](OC(C)=O)C(=O)[C@H]2[C@@]1(C)CC[C@H]1C(=O)O[C@H](c3ccoc3)C[C@]21C`, the red/green cell ratio (normalised) in [13] is 1.04 (inactive). Further, the results for the normalised cell number in test [13] (setting [19]) and in test [13] (setting [20]) were 0.84 and 0.87, respectively. Besides, the luciferase signal in test [14] is 52 AU (inactive).
Take `CCCN(CCC)C1Cc2cc(OC)c(OC)cc2C1`: the period change in test [1] is -0.045 h (inactive). Further, the inhibition in [2] is -2% (inactive). Also, in [3], the fluorescence ratio (interference) was 1 (inactive). The remaining activity in [4] was 120% (inactive); in test [5], 106% (inactive). The fold change in test [6] (stronger effect = lower value) was 0.979 (inactive) and 0.907 (inactive); in test [6] (setting [16]) it was 0.924 and 0.563. Besides, the cell count in test [6] (setting [17]) is 9280 and 9110; in test [6] (setting [18]), 9480 and 10000. In test [7], the molecule was classed as inactive. Moreover, in test [8], the z-score is 0.43 (inactive) and 0.01 (inactive).
With `O=C(O)CCCO`, the parasite load remaining in test [11] was 64.2% (inactive). The molecule also showed a viability in [11] of 92.7%. Moreover, in test [13], the red/green cell ratio (normalised) is 1 (inactive). For the same molecule, the normalised cell number in test [13] (setting [19]) and in test [13] (setting [20]) was 0.91 each time. Further, the figures for the fold change in [6] (stronger effect = lower value) and in [6] (setting [16]) were 0.926 (inactive) and 0.797, respectively. Besides, the cell count in [6] (setting [17]) turned out to be 11100; in test [6] (setting [18]), 11900. In test [15], the remaining NAD is 10 nM (inactive).
For `C[C@@H](N)Cc1cnc[nH]1`, the period change in test [1] is -0.03 h (inactive). In test [2], the inhibition is -1% (inactive). Further, the fluorescence ratio (interference) in test [3] was 1 (inactive). Also, the remaining activity in [4] is 120% (inactive); in [5], 105% (inactive). Besides, the fold change in [6] (stronger effect = lower value) is 0.943 (inactive); in test [6] (stronger effect = lower value, cell number ratio, induced over uninduced) it was 1.02 (inactive); in test [6] (setting [16]), 0.922 and 0.657. The cell count is 9840 and 7980 in test [6] (setting [17]); 10400 and 7800 in [6] (setting [18]). Also, the outcome in test [7] was inactive. In addition, the z-score in test [8] is 0.195 (inactive) and -0.325 (inactive).
Turning to `CC(N)Cc1c[nH]c2ccc(O)cc12` (stereo unspecified), the period change in test [1] was -0.08 h (inactive). In addition, the inhibition in test [2] was -7% (inactive). In addition, in [3], the fluorescence ratio (interference) was 0.9 (inactive). Further, the remaining activity in test [4] was 105% (inactive); in test [5], 122% (inactive). The fold change in [6] (stronger effect = lower value) was 1.02 (inactive) and 0.98 (inactive); in test [6] (setting [16]), 1.63 and 0.84. Moreover, the cell count in [6] (setting [17]) was 11100 and 9190; in test [6] (setting [18]), 10900 and 9370. Also, the molecule was called inactive in test [7]. In [8], the z-score was 0.365 (inactive) and 0.08 (inactive).
